Screens: PubChem, Broad Institute
EBV LMP1 NFkB = reduces LMP1-driven NF-kappaB luciferase signal. LMP1-induced NF-kappaB luciferase reporter cells, luminescence. inhibition, % at 12.5 µM. actives 0.69% (n = 350,000); in the data active = inhibition above about 41%; inconclusive = no clear call, values can overlap the other calls;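 note: 0% = neutral control wells and 100% = reference inhibitor control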
MITF TRPM1 HTS = activators of MITF-driven TRPM1 promoter activity in SK-MEL-5 cells | activation, % at 12.5 µM | SK-MEL-5 TRPM1-promoter luciferase, 24 h; % of positive control, neutral wells = 0 | actives 0.75% (n = 300,000);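 active = mean activation of at least 80% with every replicate also reaching 80%; inconclusive = mean reaches 80% but some replicate falls short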;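 note: 0% = neutral control wells and 100% = parthenolide positive control wells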
Wnt bcat act = activators of Wnt/beta-catenin signaling; Wnt/beta-catenin reporter cell assay, activator, plate reader; activation, % at 9.35 µM; actives 1.2% (n = 300,000); in the data active = activation above about 30%, passing the limit was not always enough; inconclusive = no clear call, values can overlap the other calls;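 note: 0% = neutral control wells and 100% = positive control wells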
Statin myotox sup = suppressors of simvastatin-induced myotoxicity in C2C12 myotubes; ATP luminescence, 48 h; scaled: DMSO 0, geranylgeraniol control 100; rescue of ATP level, % at 7.49 µM; actives 0.78% (n = 330,000); AID 602340;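 active = mean ATP rescue above about 67%, or every replicate alone reaching that limit, limit read from the data, passing the limit was not always enough; inconclusive = no clear call, values can overlap the other calls; inactive = mean under the limit and some replicate under it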;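 note: myotubes were challenged with 10 µM simvastatin during compound exposure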
TRPM1 prom inh = reduces MITF-dependent TRPM1 promoter luciferase signal; SK-MEL-5 TRPM1 promoter luciferase, 24 h; inhibition, % at 12.5 µM; actives 0.83% (n = 330,000); AID 488899;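 active = mean inhibition across replicates of 60% or more, whatever share of single replicates reaches that level; inconclusive = some that reach 60%, reason not given; inactive = mean inhibition across replicates below 60%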
esBAF inh = blocks esBAF chromatin remodeling in mouse ES cells; Bmi1-luciferase knock-in reporter, 24 h; 100% = twice the neutral-well signal; reporter increase, % at 12.5 µM; actives 2% (n = 350,000); AID 602393; in the data active = activation above about 40%; inconclusive = no clear call, values can overlap the other calls;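 note: 0% = median of the plate's neutral control wells and 100% = double that signal; a rise in the Bmi1 reporter signal indicates esBAF inhibition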
* marks the source's active call; other numbers are inactive results; ? = inconclusive; . = not tested or not shown. Hits are enriched below; roughly 4% of the tested compounds scored in any of these assays.

SMILES	EBV LMP1 NFkB	MITF TRPM1 HTS	Wnt bcat act	Statin myotox sup	TRPM1 prom inh	esBAF inh
COc1ccccc1-n1nc(C)cc1N	7	5	-1	?	1	-6
Cc1nn(-c2ccccc2)c(C)c1C(=O)OCC(=O)N(C)c1ccccc1	4	9	-2	6	-10	13
O=C(O)/C=C\C(=O)Nc1ccccc1C#Cc1ccccc1	-37	25	.	-2	-26	56*
NC(=O)c1cc2c3ccccc3ccn2c1-c1ccccc1	9	-22	?	-7	23	49*
C#CCn1c(=NC(=O)c2ccc(Br)s2)sc2cccc(OC)c21	-8	73	6	-14	-68	54*
Cc1ccc(-c2ccccc2[C@@H]2C[C@H]3CN(C)C(=O)[C@]34CCCN24)o1	0	-2	0	103*	4	-7
CC1CCCN(S(=O)(=O)c2ccc(NC(=O)c3cccc(-n4cnnn4)c3)cc2)C1 (stereo not drawn)	-2	-6	-7	-26	9	20
COc1cccc(CNC(=O)CCC2CCCN(C(=O)c3cc4ccccc4o3)C2)c1 (stereo not drawn)	-34	84*	25	9	-79	62*
COc1ccc(CCNc2ncnc3cc(OC)c(OC)cc23)cc1OC	22	-11	-1	-32	16	-17
C=C(C(=O)c1ccccc1)C(CC(=O)c1ccccc1)c1ccccc1 (stereo not drawn)	69*	-50	-9	.	48	.
O=C(NN1C(=O)c2ccccc2NC12CCCCC2)c1ccccc1	-6	11	-2	3	-13	-15
O=c1c2[nH]c3ccccc3c2ncn1C1CCCCC1	-18	.	.	-2	-9	62*
O=C(NCc1cccnc1)c1nnc(Cc2ccc(F)cc2)o1	0	7	-4	-6	-5	-12
Clc1cccc(Cl)c1C1=NOC(c2nnc(-c3ccccc3)o2)C1 (stereo not drawn)	-5	70	15	17	-70	50*
Cc1nn(Cc2ccc([N+](=O)[O-])cc2)c(=O)n1-c1ccccc1Cl	4	-9	-2	.	16	.
Cc1ccccc1-n1nc2c(c1NC(=O)c1cc3ccccc3oc1=O)CS(=O)C2 (stereo not drawn)	4	5	.	.	-10	.
Cc1cccc(NC(=O)C2CCCN2C(=O)OCC(C)C)c1C (stereo not drawn)	-3	-7	1	91*	7	-4
COCCNC(=O)C1CCC(CNS(=O)(=O)c2ccccc2)CC1 (stereo not drawn)	56*	.	-2	1	.	-10
COc1cc(/C=N/Nc2ccccc2)ccc1OC(=O)c1cccs1	.	.	4	.	.	.
CCS(=O)(=O)N1Cc2ccccc2CC1C(=O)Nc1cccc(OC)c1 (stereo not drawn)	-5	19	15	12	-21	53*
COc1ccc(C#Cc2ccc3c(c2)O[C@H](CN(C)C(=O)Nc2cccc(OC)c2)[C@H](C)CN([C@@H](C)CO)S3(=O)=O)cc1	.	.	.	73*	.	13
Fc1cccc(Cc2c(-c3ccco3)nc3c4ccccc4ccn23)c1	.	.	16	4	.	72*
Clc1ccccc1OCc1nc(-c2ccc(Br)o2)no1	-24	.	16	-40	.	54*
Cc1ccc(NC(=S)NNC(=S)Nc2cccc(C(F)(F)F)c2)cc1	-25	.	40*	.	-21	.
Cc1cc(C(=S)N2CCOCC2)c(C)n1-c1ccc(Cl)cc1	3	-6	.	.	7	.
SMILES	EBV LMP1 NFkB	MITF TRPM1 HTS	Wnt bcat act	Statin myotox sup	TRPM1 prom inh	esBAF inh
Nc1c(C(=O)Nc2ccc3c(c2)OCCO3)nnn1Cc1ccccc1Cl	-53	145*	25	-4	-146	74*
Cc1cccc(Cn2cc(SCC(=O)Nc3nccs3)c3ccccc32)c1	82*	68	41*	10	-66	65*
O=C(Nc1ccc(N2CCN(C(=O)c3ccc(Cl)cc3)CC2)cc1)c1cccs1	8	0	-3	-16	2	1
COc1ccc(-n2nnnc2SC(C)C(=O)NCC(=O)Nc2ccc(F)c(F)c2F)cc1 (stereo not drawn)	4	-9	-4	-2	7	-11
OCCN(CCO)CC(O)COc1ccc(Br)cc1 (stereo not drawn)	8	8	3	.	-4	.
O=C(O)c1c[nH]c2ccc(S(=O)(=O)N3CCOCC3)cc12	1	-4	1	107*	6	-1
Cc1scc(C(=O)N/N=C/c2ccc(OC(C)C)cc2)c1C	-33	53	.	-30	-46	47*
COc1ccc(-c2cc(C(=O)N3CCCC3)no2)cc1	50*	-16	29	.	19	.
COc1ccc(NC(=O)c2ccc(-c3ccc(C)c4ccccc34)o2)cc1	3	9	11	-20	-7	10
C[C@H](CO)N1C[C@H](C)[C@H](CN(C)Cc2ccc(C(F)(F)F)cc2)Oc2c(NC(=O)Nc3cccc4ccccc34)cccc2C1=O	.	.	.	81*	.	9
O=C(Nc1nnc(S(=O)(=O)Cc2ccc(F)cc2)s1)c1ccccc1F	3	-11	-2	-36	9	3
CCOC(=O)c1[nH]c(C(=O)O)c(CCC(=O)OC)c1C	-13	4	-2	-1	-6	6
Cc1coc2c1C(=O)C(=O)c1c-2ccc2c(C)cccc12	79*	-98	.	-14	.	-17
Cc1ccc(CNC(=O)C2CC(c3cc(C(F)(F)F)cc(C(F)(F)F)c3)=NO2)o1 (stereo not drawn)	-4	-15	-13	-23	21	-15
COc1cc(C2NC(=O)NC(C)=C2C(=O)OC2CCCC(C)C2)cc(Br)c1O (stereo not drawn)	49*	12	0	3	-12	1
Cn1cc(Cl)c(C(=O)Nc2nc3ccccc3s2)n1	2	-1	-9	-279	1	-4
CC1CCc2sc(C(=O)NC(C)C3CCCO3)cc2C1 (stereo not drawn)	-12	30	2	.	-31	.
O=c1[nH]c(/C=C/c2ccc(Br)cc2)nc2ccccc12	-31	71	45*	-12	-65	-2
Clc1cccc(NCc2nnc(SCc3ccccc3Cl)o2)c1	5	12	.	33	-13	0
CCOC(=O)C[C@H]1c2ccc(C(F)(F)F)cc2S(=O)(=O)N1C(C)(C)C	-2	2	2	3	-1	-5
COc1ccc(S(=O)(=O)Nc2ccc3c(c2)C(=O)N([C@H](C)CO)C[C@@H](C)[C@@H](CN(C)S(=O)(=O)c2ccc(F)cc2)O3)cc1	.	.	.	.	.	-2
CNc1cc([N+](=O)[O-])ccc1N/C=C/C(=O)c1cccs1	-28	8	.	43	-4	14
CCOC(=O)c1c(C)oc2c1c1c(c3ccccc32)OCN(Cc2cccnc2)C1	-2	27	.	4	-23	74*
O=C(N/N=C/C(Cl)=C\c1ccccc1)c1cnccn1	-5	27	.	.	-25	.
COc1ccc(-c2noc(Cc3ccc(Cl)cc3)n2)cc1OC	-4	13	3	21	-19	11
